Test results taken from PubChem BioAssay AID2013 (Sanford-Burnham Center for Chemical Genomics, 2009).
Screen size: about 290,000 compounds; about 370 (0.13%) were called active. What follows is part of a selection rich in actives, with near analogues and random picks from the rest. Results with a measured potency or affinity are listed apart. A number with no mark means an inactive call.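 Rule for the calls: active = spots per cell inhibited over 60%, with over 100 cells counted and total cytoplasm intensity under 500,000; inconclusive = wells with under 100 cells, flagged as likely toxic; inactive = the rest.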

biological target: G-protein coupled receptor 55 (Homo sapiens) (UniProt Q9Y2T6); assay: inhibition of LPI-stimulated GPR55 beta-arrestin translocation – imaging, U2OS, beta-arrestin-GFP, LPI agonist, primary screen (AID 2013); conditions: LPI antagonism, at 10 µM, hits give high values;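 note: U2OS cells stably carrying GPR55 and arrestin-GFP stimulated by 5 µM LPI near EC80; imaged beta-arrestin-GFP aggregate spots per cell after agonist stimulation; plate controls were LPI-stimulated DMSO wells for no effect and DMSO wells without LPI for full effect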
Sequence (Q9Y2T6 whole entry, looked up): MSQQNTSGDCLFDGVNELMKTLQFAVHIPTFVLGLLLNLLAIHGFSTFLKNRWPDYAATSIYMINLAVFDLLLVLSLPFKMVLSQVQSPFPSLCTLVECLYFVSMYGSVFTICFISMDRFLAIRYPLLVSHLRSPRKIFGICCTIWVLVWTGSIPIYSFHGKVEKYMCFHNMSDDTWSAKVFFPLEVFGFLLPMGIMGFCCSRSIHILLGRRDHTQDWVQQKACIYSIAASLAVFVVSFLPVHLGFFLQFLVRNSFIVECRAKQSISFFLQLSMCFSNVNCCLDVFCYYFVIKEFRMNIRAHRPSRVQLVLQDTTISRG

Structure (SMILES) | inhibition
COc1ccc(OCc2nnc(SCC(=O)Nc3ccccc3F)o2)cc1 | -6.5%
COc1cccc(NCc2cc3c(C(C)(C)C)nn(-c4ccccc4)c3[nH]c2=O)c1 | 22.7%
COc1ccc(OC)c(/C=C/C(=O)Nc2cccc(S(=O)(=O)N3CCCC3)c2)c1 | -3.3%
COc1ccccc1NC(=O)COC(=O)c1ccccc1C(=O)N1CCN(c2ccccc2)CC1 | -1.1%
CCn1c(SCC(N)=O)nc2c(c1=O)C1(CCCC1)Cc1ccccc1-2 | 1.3%
CN(C)CCNC(=O)COc1ccc(C23CC4CC(CC(C4)C2)C3)cc1 | 33.6%
O=C(NCCc1ccc(Cl)cc1)c1cc2ccccn2n1 | 6.6%
N=C1S/C(=C\c2cccc3ccccc23)C(=O)N1c1ccc(F)cc1 | -1.5%
Cc1nnc(-c2cccc(Br)c2)c2cn(-c3ccccc3Cl)nc12 | 7.4%
COc1ccc(/C=C/C(=O)NCc2ccccn2)cc1OC | -3%
C[C@H](NC(=O)c1[nH]cnc1C(=O)Nc1ccc(CNC(=O)OC(C)(C)C)cc1)C(=O)OCc1ccccc1 | 1.5%
COc1ccc(C(=O)N[C@H](C(=O)NCC2CCCCC2)C(C)C)cc1 | 6.5%
COc1cc(C(=O)NNC(=O)NC2CCCCC2)cc(OC)c1OC | 8.5%
CCNC(=S)N(Cc1c(C)noc1C)c1ccccc1 | -9.5%
COc1ccc(-c2sc(Nc3ccccc3)n[n+]2-c2ccc(F)cc2)c(OC)c1OC | 30%
CCCCOc1ccc(-c2nnn(CC(=O)NCCc3c[nH]c4ccccc34)n2)cc1 | 4%
O=S(=O)(NCC1CCN(c2ccc(S(=O)(=O)N3CCOCC3)cc2)CC1)c1ccccc1 | 0.7%
c1cc2c3c(cccc3c1)C(N1CCCCC1)=N2 | 3.4%
O=C(CCCn1c(=S)[nH]c2ccc(Br)cc2c1=O)N1CCN(c2ccccn2)CC1 | 60.6% (active)
O=C(NC(=S)Nc1ccccc1N1CCOCC1)c1ccc([N+](=O)[O-])cc1 | 5%
CCn1nc([N+](=O)[O-])c2c(-c3nc4ccccc4o3)c(N)n(CCCOC)c2c1=O | 98.4% (active)
Cn1nc(C(=O)NCc2ccco2)c2ccccc2c1=O | -3.1%
CCCN(CC1CC1)C(=O)COC(=O)c1ccc(CNS(=O)(=O)c2ccc(F)c(Cl)c2)cc1 | 0.7%

Structure (SMILES) | inhibition
Clc1nc(CN2CCCCC2)nc2sc3c(c12)CCCC3 | 61.4% (active)
COCCCNC(=O)c1ccccc1-c1cc(C)no1 | -3.6%
O=C1/C(=C/c2ccc([N+](=O)[O-])cc2)C=C(c2ccccc2)N1c1ccccc1 | 25.9%
Cc1ccc(CNC(=O)C(NS(=O)(=O)c2ccc3nc(C)sc3c2)C(C)C)cc1 (stereo unspecified) | 3.8%
OC(CNCCc1ccc(C(F)(F)F)cc1)COc1ccc2ccccc2c1 (stereo unspecified) | 30.5%
COC(=O)C1=C(C)N(Cc2ccccc2)C(=S)N[C@H]1c1cccc(F)c1 | 18.7%
Oc1ccc(C2=NN(c3ccccc3)C(c3ccc(F)cc3)C2)cc1 (stereo unspecified) | 60.3% (active)
Cc1ncsc1CCOC(=O)c1ccc(N2CCOCC2)c([N+](=O)[O-])c1 | -11%
O=C(NC1CCN(S(=O)(=O)c2ccccc2F)CC1)c1cccnc1 | -8.1%
O=C(Cn1c(=O)oc2ccccc21)N1CCCC1 | -1.8%
Cc1c(O)nc2sc3ccccc3n2c1=O | -0.7%
O=C(c1ccccc1)N(Cc1ccccc1)Cc1ccccc1 | 11.6%
N=c1c2c(-c3ccccc3)c(-c3ccccc3)n(Cc3ccco3)c2ncn1CCCn1ccnc1 | 24.2%
Cc1ccc(NC2(C(F)(F)F)N=C(c3ccccc3)NC2=O)nc1 (stereo unspecified) | 87% (active)
CCCNC(=O)NC(=O)CSc1nncs1 | 1.8%
COc1ccccc1NC(=O)COc1ccc2c(c1)OCO2 | 19%
CC1CC(C)CN(C(=O)C(C)N(C)CC(=O)Nc2ccc(Cl)cc2)C1 (stereo unspecified) | 12.3%
Cc1ccc(/C=N/Nc2nc(C)cc(C)n2)cc1 | 0.6%
CCCN1CNC(=S)N(c2ccccc2OC)C1 | 10%
S=c1[nH]nc(-c2ccccc2)c2ccccc12 | -20.4%
Cc1cc(C)n2nc(-c3ccccc3)c(-c3ccccc3)c2n1 | 7.9%
CN(Cc1ccc(Cl)cc1Cl)C(=O)CNC(=O)c1ccco1 | 8.3%
CC(C)(C)c1nn(-c2ccccc2)c2[nH]c(=O)c(CNc3ccc4c(c3)OCCO4)cc12 | 16.1%

Structure (SMILES) | inhibition
Cc1nc2c(oc3ccc(Cl)cc32)c(=O)[nH]1 | -10.2%
O=C(O)/C=C/c1cccnc1 | 10.5%
CCc1nc(N2CCN(C(=O)c3ccco3)CC2)c2c3c(sc2n1)CCCC3 | 7.3%
O=[N+]([O-])c1c(Nc2ccccc2O)cc(Cl)c2nonc12 | -4%
O=C(Nc1ccc(F)cc1)c1ccccc1Oc1ccc(C(F)(F)F)cc1[N+](=O)[O-] | 24.3%
O=C(CN(c1ccc(Cl)cc1)S(=O)(=O)c1ccc(Cl)c([N+](=O)[O-])c1)NCCc1ccccc1 | 5.1%
Cc1cccc(Nc2nc(NCc3ccco3)c3ccccc3n2)c1 | -2.1%
c1ccc2c(-c3ccncc3)c[nH]c2c1 | -22.9%
COc1ccc(OC)c(-n2c(=O)c3ccccc3c3ccccc3c2=O)c1 | 9.4%
O=C(Cc1coc2ccc3ccccc3c12)NC1CCCc2ccccc21 (stereo unspecified) | -1.1%
COCCCNC(=O)CCc1ccccc1 | -1.2%
COc1ccc(-c2cc(N)n(S(=O)(=O)c3ccc(F)cc3)n2)cc1OC | 1.3%
Cc1cccc(C)c1NC(=O)C(Cl)C(=O)c1ccccc1 (stereo unspecified) | 2.5%
CC(=O)N1CCOc2ccc(S(=O)(=O)N3CCC(C)CC3)cc21 | 7.2%
CC(C)(C)c1ccc(-c2c(C(=O)O)c(C(=O)O)c3n2CSC3)cc1 | -9.4%
O=c1c2ccccc2nc(-c2ccccc2)n1CCCN1CCOCC1 | -6.4%
CCOC(=O)c1c(CN2CCOCC2)n(-c2ccccc2)c2cc(Br)c(OC)cc12 | 23.1%
O=Cc1cn(CC(=O)N2CCOCC2)c2ccccc12 | 6.5%
OCC[C@@H]1C[C@H](O)[C@@H](O)[C@]2(Cc3ccccc3O2)O1 | -2.3%
Cc1ccc(N2C(=O)CSC23C(=O)Nc2ccccc23)cc1 (stereo unspecified) | 17.5%
COc1ccc(S(=O)(=O)CC(=O)c2cc3cccc(C)c3oc2=O)cc1 | -0.3%
COc1cc(NC(=O)C2CCN(S(=O)(=O)c3cccnc3)CC2)cc(OC)c1OC | 8.8%
COc1ccc(CNS(=O)(=O)c2ccc3c(c2)CCN3C(=O)C2CC2)cc1 | 5.8%

Structure (SMILES) | inhibition
COc1ccc(-c2nc(-c3cccc(C)c3)nc(Cl)c2C#N)cc1 | 5.9%
Cc1ccc(Cn2c(SCC(=O)Nc3cccc(C)n3)nc3c2c(=O)n(C)c(=O)n3C)cc1 | 4.3%
CCCCN1C(=O)/C(=C/C=C2\N(C)c3ccccc3C2(C)C)SC1=S | 17.2%
O=C(NC(=S)Nc1ccccc1N1CCOCC1)c1ccccc1F | 16.2%
COc1cc(-c2nn3c(-c4ccccc4)nnc3s2)cc(OC)c1OC | -5.2%
COc1ccc(-c2csc(Nc3ccc(S(=O)(=O)Nc4cc(C)on4)cc3)n2)cc1 | 5.4%
CCCSc1ncc(Cl)c(C(=O)Nc2ccc(S(=O)(=O)Nc3ncccn3)cc2)n1 | 7.3%
Clc1ccc(-n2nnnc2-c2cnc(-c3ccncc3)nc2-c2cccs2)cc1 | 6.4%
O=c1[nH]ncn1-c1ccccc1 | 0.1%
COc1cc(/C=N/NC(=O)c2cc(C3CC3)[nH]n2)ccc1O | 6.5%
Cc1cc(C)cc(Oc2cc(NC(=O)c3cn(C)nc3C)cc([N+](=O)[O-])c2)c1 | -5.3%
CC1=CC(C)(C)N2C(=O)C3(NCCc4c3[nH]c3ccccc43)c3cc(C)cc1c32 (stereo unspecified) | 6.1%
Cc1ccc(C)c(NC(=O)CN(C)C(=O)/C=C/c2ccco2)c1 | -6.6%
O=C(N1CCCCC1)C1(c2ccccc2)CCCCC1 | 4.3%
Cc1ccc(NC2=C/C(=N/S(=O)(=O)c3cccs3)c3ccccc3C2=O)cc1 | 16%
COC(=O)c1c(NC(NC(C)=O)C(Cl)(Cl)Cl)sc2c1CCCC2 (stereo unspecified) | 13.5%
COc1ccc(C2C(C#N)=C(N)Oc3c2c(-c2ccccc2)nn3-c2ccccc2)c(OC)c1OC (stereo unspecified) | 79.5%
COc1ccc(NC(=O)CCNS(=O)(=O)c2ccc(C)c(C)c2)cc1OC | 0.7%
COc1ccc[nH]c1=O | 0.4%
COc1ccc(C(C)=O)cc1CSc1nnc(Nc2ccc(C)cc2C)s1 | 1.3%
COC(=O)c1cc2n3ccccc3c(C)c(-c3ccccc3)c-2c1C(=O)OC | 6.5%
Cc1ccccc1Nc1nc(NCc2ccco2)c2ccccc2n1 | 54.3%
